Test results reported in PubChem BioAssay (Tox21).
The source made the active and inactive calls. Calls follow the shape of the dose curve; as a rule, active = well fitted curve in the direction sought with a large enough effect in the repeat runs; inconclusive = weak or mixed curves; inactive = flat fitted curve, though single readings scatter.

Assay: qHTS assay to test for compound auto fluorescence at 460 nm (blue) in HEK293 cell free culture (AID 720681)
Settings: cell-free medium, autofluorescence 405/460 nm (blue); series mostly up to 91.3 µM; fluorescence, % of fluorescent control: at the top concentration
How it was run: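 Test compounds were pinned into cell-free culture medium (DMEM with 10% FBS) and fluorescence was read directly at Ex/Em 405/460 nm. Signals were expressed as fluorescence equivalents of triamterene, with DMSO vehicle as control.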
% is scaled to controls: 0 for no effect and ±100 for the full control effect.

| Structure (SMILES) | fluorescence, % of fluorescent control | Potency |
| --- | --- | --- |
| N[C@@H](Cc1cc(I)c(O)c(I)c1)C(=O)O | 0.0704% [at 46 µM] (inactive) | – |
| CCCCCCCC/C=C\CCCCCCCC(=O)OCCO | 0.0278% [at 95.7 µM] (inactive) | – |
| COc1ccc(CCN(C)CCCN2CCc3cc(OC)c(OC)cc3CC2=O)cc1OC | -0.0462% [at 46 µM] (inactive) | – |
| CC(C)(C)C1(CCc2ccc(Cl)cc2)CO1 (stereo not drawn) | 0.0877% (inactive) | – |
| CC(=O)C(C)=O | 0.107% (inactive) | – |
| O=C(O)c1ccc(O)cc1O | -0.0896% (inactive) | – |
| COC1CCC=CO1 (stereo not drawn) | -0.09% (inactive) | – |
| CCN(CC)CCOC(=O)C(c1ccccc1)c1ccccc1 | -0.0477% [at 46 µM] (inactive) | – |
| Cc1cccc2sc(N)nc12 | -0.148% [at 95.7 µM] (inactive) | – |
| CC(=O)OCC(=O)[C@@]1(OC(C)=O)[C@@H](C)C[C@H]2[C@@H]3C[C@H](F)C4=CC(=O)C=C[C@]4(C)[C@@]3(F)[C@@H](O)C[C@@]21C | 0.028% [at 46 µM] (inactive) | – |
| COc1ccc(C(=O)NCc2ccc(OCCN(C)C)cc2)cc1OC | 0.0069% [at 46 µM] (inactive) | – |
| CC[C@@H](CO)NCCN[C@@H](CC)CO | 0.0181% [at 18.6 µM] (inactive) | – |
| COc1ccc(N)c([N+](=O)[O-])c1 | -0.0641% (inactive) | – |
| Cc1ccc2c(c1[N+](=O)[O-])C(=O)c1ccccc1C2=O | 0.0232% [at 46 µM] (inactive) | – |
| CC(=O)N[C@@H](Cc1ccc(O)cc1)C(=O)O | -0.0041% [at 46 µM] (inactive) | – |
| Cc1cn([C@H]2C[C@H](F)[C@@H](CO)O2)c(=O)[nH]c1=O | -0.0059% [at 46 µM] (inactive) | – |
| C1=CCC2CC=CC2C1 (stereo not drawn) | -0.0053% (inactive) | – |
| c1ccc(CNc2ncnc3c2ncn3C2CCCCO2)cc1 (stereo not drawn) | 0.085% (inactive) | – |
| CCCCCc1ccco1 | 0.61% (inactive) | – |

| Structure (SMILES) | fluorescence, % of fluorescent control | Potency |
| --- | --- | --- |
| CCCCC(CC)COS(=O)(=O)O (stereo not drawn) | – | inactive |
| CC1CCCO1 (stereo not drawn) | -0.0253% (inactive) | – |
| c1ccc(CCCc2ccncc2)cc1 | 0.0163% (inactive) | – |
| CC(C)(C(=O)c1cccnc1)c1cccnc1 | -0.108% [at 18.6 µM] (inactive) | – |
| SCCc1cnccn1 | -0.0005% (inactive) | – |
| O=C1NC(=O)c2cccc3cccc1c23 | -0.0493% (inactive) | – |
| CC1CCCC(=O)C1=O (stereo not drawn) | -0.0706% (inactive) | – |
| CCC1CCC(CCC(=O)O)C1 (stereo not drawn) | 0.0119% [at 95.7 µM] (inactive) | – |
| BrC(Br)C(Br)Br | -0.16% (inactive) | – |
| O=c1[nH]c2cc(C(F)(F)F)c(N3CCOCC3)cc2n(CP(=O)(O)O)c1=O | 0.0236% [at 46 µM] (inactive) | – |
| Cc1c(C2(c3cc(Br)c(O)c(Br)c3C)OS(=O)(=O)c3ccccc32)cc(Br)c(O)c1Br | -1.05% (inactive) | – |
| O=C(O)CN1C(=O)c2cccc3cccc(c23)C1=O | 0.526% [at 46 µM] (inactive) | – |
| CCCCCC | -0.0002% (inactive) | – |
| O=C(O)c1cccc(C[C@@H]2COc3ccc(OCc4nc5cc(F)ccc5s4)cc3[C@@H]2O)c1 | -0.0336% (inactive) | – |
| COC(OC)OC | -0.0182% (inactive) | – |
| O=C(O)CCC(=O)OC[C@@H](NC(=O)C(Cl)Cl)[C@H](O)c1ccc([N+](=O)[O-])cc1 | 0.054% [at 46 µM] (inactive) | – |
| CC(O)Cn1cnc2c1c(=O)n(C)c(=O)n2C (stereo not drawn) | -0.136% [at 18.6 µM] (inactive) | – |
| CCCOC(=O)c1c(Cl)c(Cl)c(Cl)c(Cl)c1C(=O)OCCC | 0.0213% (inactive) | – |

Assay: qHTS assay to test for compound auto fluorescence at 535 nm (green) in HEK293 cell free culture (AID 720682)
Settings: cell-free medium, green autofluorescence 485/535 nm, active compounds read high; series mostly up to 91.3 µM; activity change: at the top concentration
How it was run: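 Using fluorescein as calibrant, autofluorescence was quantified at 485/535 nm in cell-free DMEM containing 10% FBS after pintool addition of compound or vehicle.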

| Structure (SMILES) | activity change | outcome |
| --- | --- | --- |
| N[C@@H](Cc1cc(I)c(O)c(I)c1)C(=O)O | -0.0116% [at 46 µM] (inactive) | – |
| CCCCCCCC/C=C\CCCCCCCC(=O)OCCO | 0.0888% [at 95.7 µM] (inactive) | – |
| COc1ccc(CCN(C)CCCN2CCc3cc(OC)c(OC)cc3CC2=O)cc1OC | -0.118% [at 46 µM] (inactive) | – |
| CC(C)(C)C1(CCc2ccc(Cl)cc2)CO1 (stereo not drawn) | 0.0689% (inactive) | – |
| CC(=O)C(C)=O | -0.0017% (inactive) | – |
| O=C(O)c1ccc(O)cc1O | 0.0408% (inactive) | – |
| COC1CCC=CO1 (stereo not drawn) | -0.0185% (inactive) | – |
| CCN(CC)CCOC(=O)C(c1ccccc1)c1ccccc1 | 0.0817% [at 46 µM] (inactive) | – |
| Cc1cccc2sc(N)nc12 | 0.0378% [at 95.7 µM] (inactive) | – |
| CC(=O)OCC(=O)[C@@]1(OC(C)=O)[C@@H](C)C[C@H]2[C@@H]3C[C@H](F)C4=CC(=O)C=C[C@]4(C)[C@@]3(F)[C@@H](O)C[C@@]21C | -0.0064% [at 46 µM] (inactive) | – |
| COc1ccc(C(=O)NCc2ccc(OCCN(C)C)cc2)cc1OC | -0.156% [at 46 µM] (inactive) | – |
| CC[C@@H](CO)NCCN[C@@H](CC)CO | 0.014% [at 18.6 µM] (inactive) | – |
| Cc1ccc2c(c1[N+](=O)[O-])C(=O)c1ccccc1C2=O | -0.032% [at 46 µM] (inactive) | – |
| CC(=O)N[C@@H](Cc1ccc(O)cc1)C(=O)O | 0.0191% [at 46 µM] (inactive) | – |
| C1=CCC2CC=CC2C1 (stereo not drawn) | -0.0159% (inactive) | – |
| c1ccc(CNc2ncnc3c2ncn3C2CCCCO2)cc1 (stereo not drawn) | -0.0574% (inactive) | – |

| Structure (SMILES) | activity change | outcome |
| --- | --- | --- |
| CCCCCc1ccco1 | 0.304% (inactive) | – |
| CCCCC(CC)COS(=O)(=O)O (stereo not drawn) | – | inactive |
| c1ccc(CCCc2ccncc2)cc1 | -0.05% (inactive) | – |
| CC(C)(C(=O)c1cccnc1)c1cccnc1 | 0.0185% [at 18.6 µM] (inactive) | – |
| O=C1NC(=O)c2cccc3cccc1c23 | 0.0445% (inactive) | – |
| CCC1CCC(CCC(=O)O)C1 (stereo not drawn) | 0.0389% [at 95.7 µM] (inactive) | – |
| BrC(Br)C(Br)Br | 0.0646% (inactive) | – |
| Cc1c(C2(c3cc(Br)c(O)c(Br)c3C)OS(=O)(=O)c3ccccc32)cc(Br)c(O)c1Br | -0.907% (inactive) | – |
| O=C(O)CN1C(=O)c2cccc3cccc(c23)C1=O | 0.0005% [at 46 µM] (inactive) | – |
| CCCCCC | 0.0189% (inactive) | – |
| O=C(O)c1cccc(C[C@@H]2COc3ccc(OCc4nc5cc(F)ccc5s4)cc3[C@@H]2O)c1 | -0.0195% (inactive) | – |
| COC(OC)OC | -0.0832% (inactive) | – |
| O=C(O)CCC(=O)OC[C@@H](NC(=O)C(Cl)Cl)[C@H](O)c1ccc([N+](=O)[O-])cc1 | 0.0247% [at 46 µM] (inactive) | – |
| CC(O)Cn1cnc2c1c(=O)n(C)c(=O)n2C (stereo not drawn) | -0.0176% [at 18.6 µM] (inactive) | – |
| CCCOC(=O)c1c(Cl)c(Cl)c(Cl)c(Cl)c1C(=O)OCCC | 0.0132% (inactive) | – |
